Consider 47 compounds from PubChem BioAssay AID2685 (National Center for Advancing Translational Sciences (NCATS), 2010).

Molecules are shown by their SMILES. About 2,100 (0.66%) of roughly 320,000 compounds were called active. Not shown: some 53% with an inconclusive outcome. The call rests on the fitted dose curve; in most records, active means well fitted inhibition curve with a large enough effect in the signal ratio, with a control signal flat (not every such curve was filed as active); inconclusive means small, poorly fitted or top-dose-only effect, or effect the other way, or a change in a side signal; inactive means flat fitted curve, though single readings scatter; the % refers to the signal ratio. The entries come from a sample that favours actives as a whole.
Potency means the concentration at half of the fitted maximal effect.

The nature of the assay: qHTS Assay for Lipid Storage Modulators in Drosophila S3 Cells.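 On cell number change: cells counted by Cell Tracker Red CMTPX staining in the red channel.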 On lipid storage change, negative = inhibition: on the % scale 0 is the no-effect control and ±100 the full control effect. Conditions: BODIPY lipid droplet fluorescence, 18-24 h, cells fed with added oleic acid; cell number change: measured here: cell count max response; series mostly up to 46.1 µM; lipid storage change, negative = inhibition: at the top concentration. Put shortly:
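Drosophila S3 cells got compounds at several concentrations plus oleic acid (400 uM solution). Laser-scanning cytometry with 488 nm excitation read lipid droplets at 500-530 nm and cells at 575-640 nm. Percent activity was relative to 20 uM Triacsin C.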
(qHTS replaces the single test concentration by a dilution series.)
`COc1ccc(Br)cc1C(=O)O`: the “lipid storage change, negative = inhibition” value was -3.81% (inactive) and the cell number change worked out at 9.36%. For `O=C(CCN1C(=O)COc2ccccc21)N1CCN(c2ccccc2)CC1` the same measures were -3.53% (inactive) and 0.131%. On to `Cc1nc2ccccc2n1CCOc1ccc(F)cc1`, for which the “lipid storage change, negative = inhibition” value was 9.98% (inactive) and the cell number change is -21.4%. As for `Cc1cccc(N(C)S(=O)(=O)c2c[nH]c3ccc([N+](=O)[O-])cc23)c1`, the Potency is 2.59 µM (active) and the cell number change is -6.19%. For `O=C1C(=O)N(CCN2CCOCC2)C(c2ccccn2)/C1=C(/O)c1ccc(Cl)cc1` (centres undefined), the “lipid storage change, negative = inhibition” value was 4.03% (inactive) and the cell number change amounted to 8.56%. Turning to `Cc1ccc(C(C)C)c(OCCCN2CCc3ccccc3C2)c1`, the Potency is 14.6 µM (active) and the cell number change stood at -26.9%. In the case of `CCCCC/C=C\C/C=C\C/C=C\C/C=C\CCCC(=O)O`, the “lipid storage change, negative = inhibition” value is -8.8% (inactive) and the cell number change is -29.6%. For the compound `COc1ccc2nc(NC(=S)NC(=O)c3ccco3)sc2c1`, the “lipid storage change, negative = inhibition” value was 0.215% (inactive) and the cell number change is 10%. The like results for `COc1ccc(CNc2nc(-c3ccccc3)nc3ccccc23)cc1OC` were, in that order, 4% (inactive) and -4.67%. In the case of `CCOc1ccccc1N(CC(=O)NCC1CCCO1)C(=O)CCC(=O)Nc1cc(C)on1` (centres undefined), the compound was called inactive and the cell number change came to 6.09%. `CC(Oc1ccc2c(-c3ccccc3)cc(=O)oc2c1)C(=O)NCC1CCC(C(=O)O)CC1` (centres undefined): the “lipid storage change, negative = inhibition” value is -7.92% (inactive). As for `C=CCNC(=S)NNC(=O)c1ccc(OCC)cc1`, the “lipid storage change, negative = inhibition” value was -0.066% (inactive) and the cell number change came out at -9.79%. For `N#C/C(=C\c1cccs1)C(=O)NCc1ccccc1` the same measures were -2.68% (inactive) and -1.86%. Turning to `O=C(NCC1CCCN1S(=O)(=O)c1ccccc1)C(=O)NC1CC1` (centres undefined), the “lipid storage change, negative = inhibition” value was 18.1% (inactive). As to `Cc1ccc(S(=O)(=O)NC(=O)Nc2ccc(OC(F)F)cc2)cc1`, the “lipid storage change, negative = inhibition” value is -3.81% (inactive) and the cell number change was 7.38%.

In the case of `O=C1N=C2N(CCN3CCCCC3)c3ccccc3N2/C1=C\c1ccc([N+](=O)[O-])o1`, the “lipid storage change, negative = inhibition” value is -28.5% (inactive) and the cell number change is 2.09%. For the compound `CC1CCN(S(=O)(=O)c2ccc3c(c2)N(CC(=O)NCCN2C(C)CCCC2C)C(=O)CS3)CC1` (centres undefined), the “lipid storage change, negative = inhibition” value is -11.8% (inactive). For the compound `COCCN(C(=O)CCl)C(C(=O)NC1CCCCC1)c1ccccc1C` (centres undefined), the Potency is 23.1 µM (active) and the cell number change was -11.6%.

Consider `CN(Cc1ccco1)c1ncnc2ccc(-c3ccc4c(c3)OCCO4)cc12`, for which the “lipid storage change, negative = inhibition” value is 25% (inactive). For `CC(C)c1ccc(/C=N/NC(=O)C2CCCC2)cc1`, the Potency was 3.26 µM (active) and the cell number change is -28.7%.

For the compound `CC(=O)Nc1cccc(C(=O)/C=C/c2ccc(/C=C/C(=O)c3cccc(NC(C)=O)c3)cc2)c1`, the Potency was 8.2 µM (active) and the cell number change is -12.7%. With `Cc1ccc(CN2CCN(CC(C)C)C(CCO)C2)s1` (centres undefined), the “lipid storage change, negative = inhibition” value is 6.7% (inactive) and the cell number change was found to be 20.3%. The like results for `Cc1ccc(-n2ncc(C(=O)O)c2C2CCN(C(=O)OC(C)(C)C)CC2)cc1` were, in that order, 1.24% (inactive) and -23.6%. `Cc1ccc(-c2nnc(SCC(=O)Nc3nccs3)n2N)cc1`: the compound was classed as inactive and the cell number change amounted to -14.7%.

With `Cc1cccc([C@@H]2[C@@H]3C(=O)N(Cc4ccccc4)C(=O)[C@@H]3[C@]3(C)C(=O)N(c4ccc(Br)cc4)C(=O)N23)c1`, the Potency is 2.31 µM (active) and the cell number change is 17.2%.

For `CN(CC(=O)OCC(N)=O)S(=O)(=O)c1ccc(Cl)cc1`, the outcome was inactive and the cell number change turned out to be -16.4%. Consider `CCCCCCCn1c(=N)n(CC(O)c2ccco2)c2ccccc21` (centres undefined), for which the “lipid storage change, negative = inhibition” value is -19.3% (inactive) and the cell number change was -4.47%.

For the compound `Cc1ccc(NC(=O)c2c(F)cccc2Cl)cc1NS(C)(=O)=O`, the compound was called inactive and the cell number change is 5.84%.

On to `Cc1cc(C)n2nc(C(=O)Nc3cccc(S(=O)(=O)N(C)c4ccccc4)c3)nc2n1`, for which the Potency is 11.6 µM (active) and the cell number change was -15.3%.

For the compound `Cn1c(N2CCN(C(=O)Nc3ccc(F)cc3)CC2)nc2ccccc21`, the “lipid storage change, negative = inhibition” value was -3.7% (inactive) and the cell number change stood at 17.1%. For `COc1ccc(CN2CCC(C)CC2)cc1OCc1ccccc1` the same measures were 9.08% (inactive) and 4.43%. For the compound `Oc1ccc(Br)cc1/C=N/N1CCN(Cc2cccc3ccccc23)CC1`, the “lipid storage change, negative = inhibition” value was 1.32% (inactive) and the cell number change was determined as 17%. `O=C(O)CSc1nnc(-c2ccccc2O)n1Cc1ccccc1`: the Potency was 25.9 µM (active) and the cell number change was determined as 0.192%.

Consider `COc1ccc2[nH]cc(CCNC(=O)CCC3CCCCC3)c2c1`, for which the Potency was 16.4 µM (active) and the cell number change was -11.7%. Consider `O=C1C=CC(=O)N1Cc1ccccc1`, for which the Potency is 4.11 µM (active) and the cell number change was -23.7%. As to `Cc1c(NC(=O)COc2cccc(F)c2)c(=O)n(-c2ccccc2)n1C`, the “lipid storage change, negative = inhibition” value is -1.11% (inactive) and the cell number change is -5.04%. `Nn1c(SCC(=O)Nc2ccc3c(c2)OCO3)nnc1-c1cccc(Cl)c1`: the “lipid storage change, negative = inhibition” value was -0.669% (inactive) and the cell number change is 0.909%. In the case of `CC(C)CCNC(=O)CCc1nnc(COc2ccccc2)o1`, the “lipid storage change, negative = inhibition” value is 19.4% (inactive) and the cell number change was 3.37%. Regarding `O=C1c2ccccc2-c2c1cccc2C(=O)N(CCO)CCO`, the Potency is 25.9 µM (active) and the cell number change is -9.84%.

For the compound `Cn1nc(-c2ccccc2)c(CO)c1Oc1cccc(C(F)(F)F)c1`, the “lipid storage change, negative = inhibition” value is 14.8% (inactive) and the cell number change was found to be 9.06%. For `O=C1C2CCCN2C(c2cccs2)N1c1ccc(Cl)cc1` (centres undefined) the same measures were 11.3% (inactive) and 6.57%. The like results for `COc1ccc(N(Cc2cc3ccc(C)cc3[nH]c2=O)C(=O)c2ccco2)cc1` were, in that order, 14.3% (inactive) and 1.12%. For `COC(=O)[C@H](CCSC)NC(=O)NCc1ccccc1F` the same measures were -0.91% (inactive) and -14.5%. As to `CC(C)(C)OC(=O)N1CCN(c2ccc(NC(=O)c3ccco3)cc2)CC1`, the Potency was 3.26 µM (active) and the cell number change was 4.03%. With `Cc1ccc(-n2nnnc2SCC(=O)NC2CCCc3ccccc32)c(C)c1` (centres undefined), the result was inactive. Take `Cc1ccsc1/C=C/c1n[nH]c(=O)c(C#N)c1C`: the call was inactive and the cell number change was determined as 22.2%. As to `Cc1cccc(C(=O)N/N=C/c2ccncc2)c1`, the “lipid storage change, negative = inhibition” value is 3.87% (inactive) and the cell number change is -0.828%.
